Assay results reported in PubChem BioAssay (NCI).
Values joined by “and” are separate entries in the source; they are usually repeats but may differ in a detail not shown here. Equal entries are not always repeated. This is part of a sample that, as a whole, favours compounds with a hit. Of some 79,000 tested, about 15% had one in any assay. Where a structure was tested more than once in an assay, its records may differ in their call. Active and inactive are the calls of the source. Rule as the data show it: active = growth inhibition above about 70%; inactive = the rest.

Assay: NCI Yeast Anticancer Drug Screen. Data for the mlh1 rad18 strain (AID 175)
Settings: S. cerevisiae mlh1 rad18 strain growth inhibition; at 50.0 µM; stronger effect = higher value
Summary of the method: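 Test agents were incubated with a yeast strain of defined genotype (DNA damage repair defect). Inhibition of growth was derived by comparison with vehicle-exposed cultures.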

Row | SMILES | growth inhibition
1 | O=C(O)C1(O)C[C@@H](O)C(O)[C@H](O)C1 (some centres undefined) | 3.6% (inactive) and -2.65% (inactive)
2 | C1CCC(N2CN(C3CCCCC3)C2)CC1 | -31.8% (inactive) and 18% (inactive)
3 | O=P(O)(O)Oc1ccccc1 | -12.1% (inactive) and 9.2% (inactive)
4 | CCOc1ccc(C=O)cc1OC | -11.4% (inactive) and 0.1% (inactive)
5 | OC1C2COC(O2)C(O)C1O (centres undefined) | 7.05% (inactive) and -18.7% (inactive)
6 | Cn1c(=O)c2[nH]cnc2n(C)c1=O | 19.1% (inactive) and 2.8% (inactive)
7 | CC1C(=O)c2cc3c(cc2CCN(C)Cc2c1ccc1c2OCO1)OCO3 (centres undefined) | -31.8% (inactive) and 14.6% (inactive)
8 | O=CC(O)C(O)C(OC1OC(CO)C(O)C(O)C1O)C(O)CO (centres undefined) (tested in a mixture with another compound) | 95.3% (active) and 49.9% (inactive)
9 | CC(C)(O)C(I)C[n+]1ccccc1 (centres undefined) | 46.9% (inactive) and -7.3% (inactive)
10 | CC1(C)OC2OC(C(COS(C)(=O)=O)OS(C)(=O)=O)C(OS(C)(=O)=O)C2O1 (centres undefined) | 16.2% (inactive) and 8% (inactive)
11 | Cc1ccc(S(=O)(=O)N(C)c2ccccc2)cc1 | -10% (inactive) and 9.95% (inactive)
12 | CC1CC(C)(C)C2=NCCN21 (centres undefined) | -0.7% (inactive) and -3.25% (inactive)
13 | O=C1C2C3C=CC(C3)C2C(=O)N1O (centres undefined) | 11.4% (inactive) and 18.5% (inactive)
14 | C=C1C(=O)OC2/C=C(/C)C3CC(O)C(C)(CC(OC(=O)/C(C)=C/C)C12)O3 (centres undefined) | -5.35% (inactive) and 2.9% (inactive)
15 | O=C(O)C(Cc1ccc(O)cc1)NS(=O)(=O)Cc1ccccc1 (centres undefined) | -19.1% (inactive) and 3.8% (inactive)
16 | N#Cc1c(-c2ccccc2)cc(-c2ccccc2)n(C2OC(CO)C(O)C(O)C2O)c1=O (centres undefined) | -7.95% (inactive) and -10.8% (inactive)
17 | O=C1NC(=O)C(CO)(c2ccccc2)N1 (centres undefined) | 7.2% (inactive) and 21.4% (inactive)

Row | SMILES | growth inhibition
18 | CSCCC(NC(=O)CN)C(=O)O (centres undefined) | 5.35% (inactive) and -7.05% (inactive)
19 | CCCCc1ccc(OC2OC(COC(C)=O)C(OC(C)=O)C(OC(C)=O)C2OC(C)=O)cc1 (centres undefined) | -35.5% (inactive) and -0.5% (inactive)
20 | CC(C)(C)CC(C)(C)c1ccc(O)c(SSc2cc(C(C)(C)CC(C)(C)C)ccc2O)c1 | 6.65% (inactive) and 24.1% (inactive)
21 | CCCc1ccc(OC2OC(COC(C)=O)C(OC(C)=O)C(OC(C)=O)C2OC(C)=O)cc1 (centres undefined) | -8.05% (inactive) and 4.1% (inactive)
22 | COc1ccc(COC(=O)NCC(=O)NC(C)C(=O)NC(Cc2ccccc2)C(=O)OCc2ccccc2)cc1 (centres undefined) | 4.25% (inactive) and 6.25% (inactive)
23 | COC1OC2COC(c3ccccc3)OC2C(OC(C)=O)C1OC(C)=O (centres undefined) | 19.9% (inactive) and -14.9% (inactive)
24 | Cc1cc(Cc2cc(C)c(O)c(C(=O)O)c2)cc(C(=O)O)c1O | 7.05% (inactive) and -16.3% (inactive)
25 | O=C1CCSSCCC(=O)NCCN1 | 16.2% (inactive) and 0.4% (inactive)
26 | COC1C(C)OCOC2COCOC21 (centres undefined) | 7.4% (inactive) and -0.45% (inactive)
27 | C[N+](C)(C)CCOC(=O)c1ccccc1CBr | 3.95% (inactive) and 64.9% (inactive)
28 | C[N+](C)(C)CCOP(=O)(O)OP(=O)([O-])OCC1CCC(n2ccc(N)nc2=O)O1 (centres undefined) | -38.8% (inactive) and -3.45% (inactive)
29 | C/C(=N\O)c1ccccc1 | -19.9% (inactive) and 14.5% (inactive)
30 | O=C(CC(=O)c1cccnc1)NC(=O)c1ccccc1 | -6% (inactive) and -1.95% (inactive)
31 | Cc1ccc(S(=O)(=O)NN)cc1 | -20% (inactive) and 5.9% (inactive)
32 | O=c1oc2c(O)c(O)cc3c(=O)oc4c(O)c(O)cc1c4c23 | -8.1% (inactive) and -19.1% (inactive)
33 | C/C(=N\NS(C)(=O)=O)C(C)(C)C | -13% (inactive) and 17.8% (inactive)
34 | CCOC(=O)C(OC1OC(C(=O)OC)C(OC(C)=O)C(OC(C)=O)C1OC(C)=O)c1ccccc1 (centres undefined) | -33.1% (inactive) and -35.5% (inactive)
